# Assay outcomes: PubChem, National Center for Advancing Translational Sciences (NCATS)
# VDR inh: inhibitors of human vitamin D receptor; P11473; VDR-SRC2-3 peptide fluorescence polarization, 2 h; Potency, µM, hits mostly inhibitors; actives 0.93% (n = 400,000); AID 504847
# Target sequence (P11473 whole entry, looked up): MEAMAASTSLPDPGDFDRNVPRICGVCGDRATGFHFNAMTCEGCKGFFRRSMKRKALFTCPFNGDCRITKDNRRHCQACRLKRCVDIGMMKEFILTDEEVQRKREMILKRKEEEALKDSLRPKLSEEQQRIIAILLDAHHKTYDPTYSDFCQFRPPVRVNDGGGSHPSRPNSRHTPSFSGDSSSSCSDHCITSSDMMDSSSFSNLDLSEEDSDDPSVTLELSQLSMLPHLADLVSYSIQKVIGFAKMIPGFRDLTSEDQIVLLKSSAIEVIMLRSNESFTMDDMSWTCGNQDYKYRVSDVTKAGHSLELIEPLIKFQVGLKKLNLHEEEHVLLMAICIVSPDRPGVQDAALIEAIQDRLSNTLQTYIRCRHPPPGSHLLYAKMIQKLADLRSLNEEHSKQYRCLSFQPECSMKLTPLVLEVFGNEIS
#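 Fluorescence polarization assay of small-molecule disruption of VDR binding to coregulator peptide SRC2-3. Compounds and controls pin-transferred, then read after 2 h incubation at ambient room temperature.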
# TSG101-PTAP inh: blocks PTAP/TSG101 interaction to inhibit HIV-1 budding; Q99816; Fluorescence polarization, FITC-PTAP peptide / Tsg101 binding; Potency, µM (titrated, usually from 115 µM), actives largely listed as inhibitors; 340,000 tested, under 10 active; AID 493005; active = well fitted inhibition curve with a large enough effect in the main read-out, with a control signal flat, not every such curve was filed as active; inconclusive = small, poorly fitted or top-dose-only effect, or effect the other way, or a change in a side signal; inactive = no such curve, though single readings can be large or run the other way
#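 FP read-out: FITC-PTAP peptide, 50 nM final, binding Tsg101 binding domain, 10 uM final; 20 min, r.t.; 10 mM HEPES pH 7.5, 0.15 M NaCl, 0.01% Tween 20, 3 mM EDTA, 0.1 mM TCEP.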
# PLK1 PBD inh: inhibitors of human PLK1 polo-box domain binding; Plk1 PBD binding of FITC phosphopeptide, fluorescence polarization; AID 720504; Potency, µM, most hits filed as inhibitors; actives 2.8% (n = 360,000); also: series mostly up to about 57 µM; nearly all actives have a fitted effect of over 65% in size
# uPA generation: blocks generation of uPA at the cell surface; cell surface uPA generation assay, qHTS; Potency, µM (series often up to 38.3 µM), most hits filed as inhibitors; actives 0.31% (n = 330,000); AID 540303; active = well fitted inhibition curve with a large enough effect; inconclusive = small, poorly fitted or top-dose-only effect; inactive = no such curve, though single readings can be large or run the other way; tested in mouse RAW 264.7 cells; also: nearly all actives have a fitted effect of over 55% in size
# TSHR antag: antagonists of human thyroid stimulating hormone receptor; P16473; TSHR-expressing cells, TSH-stimulated cAMP HTRF, 2 h; hits give low values; activity change, negative = inhibition, % at 11.5 µM; actives 0.2% (n = 330,000); AID 504810;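 active = activity change below a set negative limit, meaning inhibition stronger than a set level, cut at about -70% in these data; inconclusive = activity change between two set negative limits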
#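 Antagonism was scored as loss of TSH-driven cAMP in TSHR cells, stimulated with 4nM TSH (EC80) for 2 hours at 37 deg C and detected by homogeneous HTRF competition immunoassay.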
# A number is an active result; i = inactive; ? = inconclusive; nt = no result shown; ! = repeats disagree. Compounds with a hit are over-represented: about 3.1% of the library has one in this group of screens. Unless noted, calls follow the shape of the dose curve; as a rule, active = well fitted curve in the direction sought with a large enough effect; inconclusive = small, poorly fitted or top-dose-only effect, or another doubt; inactive = no such curve, though single readings can be large; an effect the other way counts as inactive or inconclusive.
SMILES,VDR inh,TSG101-PTAP inh,PLK1 PBD inh,uPA generation,TSHR antag
O=C(O)Cc1sc(Nc2ccccc2)nc1-c1cccs1,79µM,i,21µM,i,i
O=C(C[C@H]1C=C[C@@H](NS(=O)(=O)c2ccccc2)[C@@H](CO)O1)NCc1ccc(Cl)c(Cl)c1,nt,nt,i,nt,nt
CN(C)S(=O)(=O)c1cccc(N=C2NN=C(c3ccccc3)CS2)c1,?,i,?,i,i
CC1=C(C)/C(=N\OS(=O)(=O)c2ccc(C)cc2)C=CC1=O,28.2µM,i,?,i,i
CCN(CC)S(=O)(=O)c1cccc(-n2c(O)c(C=Nc3ccccc3C(=O)O)c3ccccc3c2=O)c1,i,i,24µM,i,i
COc1ccc(S(=O)(=O)/N=C2/C=CC(=O)C(C)=C2C)cc1,?,i,23.8µM,i,i
O=C1NC(c2ccccn2)Nc2sc3c(c21)CCC3 (centres undefined),i,i,i,i,i
CC(=O)c1ccc(N2CCN(S(=O)(=O)c3cc(-c4onc(C)c4C)ccc3C)CC2)cc1,i,nt,nt,nt,nt
COc1ccc(NC(=O)CSc2nnc(NC(=O)Nc3ccccc3)s2)c(OC)c1,i,nt,nt,nt,nt
Cn1c(SCC(=O)NC2CC2)nnc1-c1ccccc1Cl,i,i,26.7µM,i,i
CC1=NN(c2ccc(C)cc2C)C(=O)C1C(c1ccccc1)C1C(=O)N(c2ccc(C)cc2C)N=C1C (centres undefined),?,i,19µM,i,i
CN1CCN(S(=O)(=O)c2ccc(N3CCc4ccccc4C3)nc2)CC1,?,i,7.5µM,i,i
CCOc1ccccc1NC(=O)C(CC)n1c(C(=O)OC)cc2occc21 (centres undefined),i,nt,nt,nt,nt
COc1cc(OC)c(NC(=O)CCNC(=O)Cn2cnc3ccccc3c2=O)cc1Cl,i,i,13.4µM,i,i
C=C1C(=O)OC2C[C@@]3(C)CCCC(C)C3=CC12 (some centres undefined),40µM,nt,nt,nt,nt
COc1ccc(C(=O)c2cc3ccc(O)cc3oc2=O)cc1,i,i,i,i,i
Cn1c(C(=O)NC2CCCC2)cc2c(=O)n(C)c3ccccc3c21,?,i,30µM,i,i
CCOc1ccccc1CN1CCC(N2CCOCC2)CC1,i,i,38µM,i,i
COc1ccc(C(=O)/C=C2/C(=O)Nc3ccccc32)cc1OC,i,i,i,i,i
COc1ccc(S(=O)(=O)N2CCN(c3ccccc3)CC2)cc1-c1noc(C)n1,i,nt,nt,nt,nt
C=C1C[C@]23C[C@@]1(O)CC[C@H]2[C@@]12C=C[C@H](O)C(C)(C(=O)O1)[C@H]2[C@@H]3CC(=O)O,i,nt,nt,nt,nt
Cc1ccc[n+](-c2nc([O-])sc2C=O)c1,i,?,13µM,i,i
Cc1cccc(-c2nsc(SCC(=O)c3ccc(Cl)cc3)n2)c1,i,i,16.8µM,i,i
COc1ccc(C(=O)NCCn2cc(SCC(=O)NCC3CCCO3)c3ccccc32)cc1 (centres undefined),i,i,i,i,i
S=c1[nH]nc(COc2ccccc2)n1/N=C/c1ccc(Br)cc1,i,i,26.7µM,i,i
SMILES,VDR inh,TSG101-PTAP inh,PLK1 PBD inh,uPA generation,TSHR antag
O=C(NCCc1ccccc1)c1noc2c1CCc1ccccc1-2,i,i,i,nt,i
Cc1cccc(C)c1NC(=O)COC(=O)Cc1ccsc1,i,i,i,i,i
O=C1NC(=S)S/C1=C\c1ccc2ccccc2c1,i,i,29.9µM,i,i
CN(C)c1ccc(NC(=O)c2ccc(N3CCOCC3)nc2)cc1,79µM,i,i,i,i
COc1ccc(-c2cc(C(F)(F)F)n3ncc(C(=O)NCC4CCCO4)c3n2)cc1 (centres undefined),i,i,7.5µM,i,i
COC(=O)c1c(NC(=O)Cc2ccccc2)sc2c1CC(C)(C)NC2(C)C,i,i,23.8µM,i,i
COc1ccc2oc(=O)c(C(=O)Nc3cccc(C(=O)O)c3)cc2c1,i,nt,nt,nt,nt
O=C(NCc1ccccc1)c1c2c(nc3ccccc13)C(=O)N(C1CCCCC1)C2,i,nt,nt,nt,nt
O=C1C(Cl)=C(Nc2ccc3cn[nH]c3c2)C(=O)c2ccccc21,?,i,13µM,i,-90
O=[N+]([O-])c1ccc(O)c(-c2nn[nH]n2)c1,i,i,3.4µM,i,i
O=C(CSc1nc2c(c(=O)[nH]1)CCC2)Nc1cc(C(F)(F)F)ccc1Cl,i,nt,nt,nt,nt
CC(C)Cc1nn2cc(-c3cccc(Br)c3)nc2s1,i,nt,nt,nt,nt
C=C/C(C)=C/CC1C(=C)CCC2C(C)(C(=O)O)CCCC12C (centres undefined),i,i,19µM,i,i
COC(=O)c1cc(=O)n(Cc2cccs2)c(=Nc2ccccc2)s1,i,i,i,?,i
O=C(NCc1cccnc1)/C(=C/c1ccccc1)NC(=O)c1ccccc1,i,i,i,i,i
Cc1ccc2c(c1)NC(=O)C(CC(=O)NCCCN1CCCC1=O)O2 (centres undefined),?,i,30µM,i,i
COc1ccc(NC2=C(Cl)C(=O)N(c3ccccc3)C2=O)c(OC)c1,i,i,?,i,i
COC(=O)c1nc(NC(=O)C(C)(C)C)n[nH]1,i,i,19µM,i,i
CC(=O)Nc1ccc(NC(=S)Nc2ccccc2)cc1,i,i,i,i,i
C[C@@H]1CN([C@@H](C)CO)C(=O)CCCn2nncc2CO[C@H]1CN(C)C(=O)Nc1ccnc(N2CCOCC2)c1,nt,nt,i,nt,nt
COc1ccc(NC(=O)C2CCN(C(=O)c3cccs3)CC2)c(OC)c1,?,i,7.52µM,i,i
C=CCn1c(=O)c(CCC(=O)Nc2ccc(N3CCOCC3)cc2)nc2cc(C(F)(F)F)ccc21,i,i,21µM,i,i
C1=C(CCNc2nnnn2-c2ccccc2)CCCC1,?,i,21µM,i,i
CCN(CC)CCNC(=O)C1CCN(c2nn3cc(-c4ccc(F)cc4)nc3s2)CC1,i,nt,nt,nt,nt
COc1ccc(NC(=O)c2ccco2)cc1NC(=O)c1cc2ccccc2o1,i,i,i,i,i
SMILES,VDR inh,TSG101-PTAP inh,PLK1 PBD inh,uPA generation,TSHR antag
COc1cccc(/C=N/n2c(COc3ccccc3)n[nH]c2=S)c1,i,i,23.8µM,i,i
CCNC(=S)Nc1ccc2cn[nH]c2c1,i,i,24µM,i,i
COc1ccc2cc(-c3ccsc3)ncc2c1,i,nt,i,8.9µM,i
CC(=O)NC(c1cc(F)c2cccnc2c1O)C(C)C (centres undefined),nt,nt,nt,nt,i
CC(OC(=O)c1ccc2ccccc2c1)C(=O)N(C)Cc1ccccc1 (centres undefined),i,i,i,?,i
c1ccc2c(c1)OCC(c1nnc3sc(-c4cnccn4)nn13)O2 (centres undefined),?,i,28µM,nt,i
CCOc1ccc(S(=O)(=O)Nc2cccc(C(=O)NCC(c3ccco3)N3CCCC3)c2)cc1 (centres undefined),i,i,i,i,i
